Screens: PubChem, National Center for Advancing Translational Sciences (NCATS)
MCF10A rerep: induces DNA re-replication in MCF 10a normal breast cells | MCF 10A DNA re-replication, Hoechst nuclear intensity, 48 h | AID 624296 | Potency, µM (doses to about 46.1 µM), for the others: top-dose activity, positive = re-replication, usual class: activators | hit rate 2.9% among 350,000; note: % of control where 0% means no effect; nearly all actives have a fitted effect of over 50% in size
KB-V1 MDR tox: kills drug-selected multidrug resistant KB-V1 cells | KB-V1 MDR cells viability, CellTiter-Glo, 72 h | Potency, µM (titrated, usually from 46.1 µM), hits mostly cytotoxic | hit rate 3.4% among 400,000; note: % is set by controls: 0 for no effect and ±100 for the full control effect; nearly all actives have a fitted effect of over 60% in size
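Following 72 h at 37 degrees C with compound, KB-V1 cell viability was read by CellTiter-Glo luminescence, medium being phenol-red-free DMEM plus 10% FBS; concentration-response parameters came from normalized, curve-fitted qHTS data.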
KB-3-1 tox: KB-3-1 parental cell cytotoxicity; KB-3-1 viability, CellTiter-Glo ATP luminescence, 72 h; Potency, µM (titrated, usually from 46.1 µM), actives largely listed as cytotoxic; hit rate 1.4% among 400,000; note: % is set by controls: 0 for no effect and ±100 for the full control effect; nearly all actives have a fitted effect of over 60% in size
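Parental KB-3-1 adenocarcinoma cells in phenol-red-free DMEM with 10% FBS were pin-treated with compounds at several concentrations, incubated 72 h at 37 °C, and viability read by CellTiter-Glo luminescence; concentration-effect curves were fitted after normalization.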
PTAP TSG101 blk: blocks PTAP/TSG101 interaction to inhibit HIV-1 budding; AID 493005; 340,000 tested, under 10 active; Potency, µM (titrated, usually from 115 µM), for inactives: top-dose activity change, negative = inhibition, most hits filed as inhibitors; Q99816; Fluorescence polarization, FITC-PTAP peptide / Tsg101 binding; active = well fitted inhibition curve with a large enough effect in the main read-out, with a control signal flat, not every such curve was filed as active; inconclusive = small, poorly fitted or top-dose-only effect, or effect the other way, or a change in a side signal; inactive = no such curve, though single readings can be large or run the other way; note: % of control where 0% means no effect
Target sequence (Q99816 whole entry, looked up): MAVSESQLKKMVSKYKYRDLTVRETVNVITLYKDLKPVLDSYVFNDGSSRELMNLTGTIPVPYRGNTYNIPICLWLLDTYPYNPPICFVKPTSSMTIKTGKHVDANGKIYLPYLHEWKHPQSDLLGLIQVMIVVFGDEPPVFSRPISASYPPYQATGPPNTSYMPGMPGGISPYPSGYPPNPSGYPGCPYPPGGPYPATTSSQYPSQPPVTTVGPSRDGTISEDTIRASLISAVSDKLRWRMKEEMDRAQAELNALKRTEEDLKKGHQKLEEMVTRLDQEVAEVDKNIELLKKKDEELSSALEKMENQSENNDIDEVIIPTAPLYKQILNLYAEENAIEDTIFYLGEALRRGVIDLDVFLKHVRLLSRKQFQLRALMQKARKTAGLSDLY
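FP read-out: FITC-PTAP peptide, 50 nM final, binding Tsg101 binding domain, 10 uM final; 20 min, r.t.; 10 mM HEPES pH 7.5, 0.15 M NaCl, 0.01% Tween 20, 3 mM EDTA, 0.1 mM TCEP.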
SW480 rerep: induces DNA re-replication in SW480 colon adenocarcinoma cells | hit rate 1.8% among 340,000 | SW480 DNA re-replication, Hoechst DNA content imaging, 48 h | AID 624297 | Potency, µM (series often up to 46.1 µM), for the others: top-dose re-replication activation, most hits filed as activators; note: % of control where 0% means no effect; nearly all actives have a fitted effect of over 55% in size
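Quantitative HTS format with DMSO vehicle controls; 48 hr drug incubation at 37 C, then 40 min Hoechst staining and scanning imager measurement at 405 nm excitation.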
PINK1 expr mod: changes PINK1 expression; hit rate 0.2% among 410,000; PINK1 immunofluorescence, high-content cytometry, 24 h; Potency, µM (top dose mostly 76.6 µM), inactives show at the top dose activation (PINK1 increase), actives largely listed as activators; active = well fitted activation curve with a large enough effect; inconclusive = small, poorly fitted or top-dose-only effect; cell line not stated here; note: % of control where 0% means no effect; nearly all actives have a fitted effect of over 65% in size
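PINK1 protein level read as immunofluorescence by microplate cytometer in a fixed, stained stable cell line after 24 h exposure to five compound concentrations, with CCCP as control.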
* = called active by the depositor; i = inactive; ? = inconclusive; . = no result given; ! = not active in a repeat; [ ] = remark or other dose. An excerpt weighted towards active compounds, which were near 6.8% of everything screened. Unless noted, calls come from the whole dose curve; as a rule, active = well fitted curve in the direction sought with a large enough effect; inconclusive = small, poorly fitted or top-dose-only effect, or another doubt; inactive = no such curve, though single readings can be large; an effect the other way counts as inactive or inconclusive. Potency is the fitted concentration of half-maximal effect.

SMILES	MCF10A rerep	KB-V1 MDR tox	KB-3-1 tox	PTAP TSG101 blk	SW480 rerep	PINK1 expr mod
CCN1C(=O)C(=C/C=C/c2ccco2)C(=O)N(CC)C1=S	0%	i	i	11%	5%	3%
CCCCCn1c(N)c(C(=O)NCc2cccs2)c2nc3ccccc3nc21	5.2µM*	13µM*	?	-7%	2.6µM*	5%[38.3 µM]
O=C(c1ccc(CS(=O)(=O)c2ccccc2)o1)N1CCC2(CC1)OCCO2	4%	13µM*	i	0%	-3%	13%[38.3 µM]
CCCOC(=O)c1c(N)n(Cc2cccs2)c2nc3ccccc3nc12	21µM*	i	i	-5%	?	2%
COC(=O)C1=C(c2ccc(F)cc2OCc2ccccc2)C[C@@H]2CC[C@H]1N2C(=O)NCCc1ccc(F)cc1	?	?	i	-1%	-6%	0%
COC12C(COC(N)=O)C3=C(C(=O)C(C)=C(N)C3=O)N1CC1C2N1C (stereo not drawn)	-17%	?	?	0%	?	-1%
Clc1ccc(CC[C@H](Cn2ccnc2)Sc2c(Cl)cccc2Cl)cc1	11%[20.6 µM]	.	.	.	-4%[20.6 µM]	.
CCN1C(=O)c2ccccc2Sc2ccc(NC(=O)Nc3ccc(Br)c(C)c3)cc21	.	?	i	.	.	16µM*
CC(O)(CS(=O)(=O)c1ccccc1)C(=O)Nc1ccc(C(F)(F)F)cc1 (stereo not drawn)	-5%	15µM*	i	-14%	-5%	-2%[38.3 µM]
COc1ccc(-n2cnc3cc(C(=O)N4CCC5(CC4)OCCO5)ccc32)cc1	?	?	15µM*	-5%	?	10%
O=Nc1c(O)c2ccccc2c2ccccc12	6.5µM*	16µM*	4.6µM*	-1%	1.8µM*	-1%
CCCCn1c(N)c(C(=O)NCc2cccs2)c2nc3ccccc3nc21	1.2µM*	13µM*	?	-2%	3.3µM*	6%[38.3 µM]
COC(=O)Cn1cc(/C=C2\C(=O)NC(=O)N(c3ccc(OC)cc3)C2=O)c2ccccc21	14%	i	i	?	-16%	35µM*
O=C(Oc1ccccc1)N1CCC2(CCN(Cc3nccs3)CC2)CC1	.	.	.	.	.	0%
ClCCN(CCCl)c1ccc(C=NNc2ncccn2)cc1	?	i	i	-5%	?	0%
O=C(CC[N+](=O)[O-])OCC1OC(O)C(OC(=O)CC[N+](=O)[O-])[C@@H](OC(=O)CC[N+](=O)[O-])C1OC(=O)CC[N+](=O)[O-] (stereo partly drawn)	.	.	.	.	.	1%
CCOC(=O)c1sc(/N=C/c2c(O)n(-c3ccccc3)c(=O)[nH]c2=O)c(C#N)c1C	7%	12µM*	?	-1%	-7%	-1%
CCCc1nc2ccc(Br)cc2c(=O)n1-c1ccc([N+](=O)[O-])c(C(F)(F)F)c1	?	16µM*	?	-3%	?	14µM*
O=C(NC1CC1)c1cn(Cc2ccccc2)nc1-c1ccccc1	-28%	i	i	-1%	-49%	5%
O=C(Nc1ccc(Cl)cc1)Nc1nccs1	7.3µM*	2.6µM*	4.6µM*	-2%	5.8µM*	0%
COC(=O)C1=C(c2ccccc2OCc2ccccc2)C[C@@H]2CC[C@H]1N2C(=O)NCCOc1ccccc1	?	?	?	-1%	12%	0%
O=P(O)(O)COc1ccccc1O	?	i	i	-3%	4.6µM*	2%[38.3 µM]
C[C@H]1CNC(=O)c2c(C(=O)N3CCN(C(=O)OC(C)(C)C)CC3)ncn21	.	i	i	.	.	?
CC12CC[C@H]3[C@@H](CCC4(O)C[C@H](O)CCC34/C=N/NC(=O)c3ccccc3F)C1(O)CCC2C1=CC(=O)OC1 (stereo partly drawn)	?	i	18µM*	-2%	0%	-2%
C[C@@]12CC[C@H]3[C@@H](CC[C@@H]4C[C@H]5S[C@H]5C[C@]43C)[C@H]1CC[C@H]2O	10%[20.6 µM]	.	.	.	-1%[20.6 µM]	.
SMILES	MCF10A rerep	KB-V1 MDR tox	KB-3-1 tox	PTAP TSG101 blk	SW480 rerep	PINK1 expr mod
c1cc2c(c(N3CCNCC3)c1)OCCO2	4%	.	.	.	-1%	.
CCOC(=O)c1c(-n2c(C)cc(C=C3C(=O)NC(=S)NC3=O)c2C)sc2c1CCCC2	18µM*	i	?	-3%	?	-4%
c1cnc(N2CCC3(CCNCC3)CC2)nc1	.	.	.	.	.	-1%
O=C(NN=Cc1ccc(N(CCCl)CCCl)cc1)C(=O)c1c[nH]c2ccccc12	16µM*	i	?	2%	?	-3%
CC1(C)C(C(Cl)Cl)C2(Cl)C(Cl)C(Cl)C1(Cl)C2(Cl)Cl (stereo not drawn)	.	.	.	.	.	3%
CC(C)c1c(CN(C)[C@@H](C)Cc2ccccc2)n(C)n(-c2ccccc2)c1=O	7%[20.6 µM]	.	.	.	13%[20.6 µM]	.
CCCCCn1c(=O)c(C(=O)Nc2ncccc2C)c(O)c2ccccc21	2%	5.2µM*	i	-2%	?	-1%
CCCCOP(=O)(c1ccc(N(C)C)cc1)C(Nc1ccccc1)c1ccccc1 (stereo not drawn)	21µM*	3.7µM*	?	-5%	?	?
O=C1/C(=C/c2ccc(N(CCCl)CCCl)cc2)Cc2ccccc21	.	i	i	.	.	.
COC[C@]12CN(C=O)C3C4C(OC)C1[C@@]3(C1CC3(O)C(OC)C(O)C4(OC(C)=O)C1C3OC(=O)c1ccccc1)[C@@H](OC)CC2O (stereo partly drawn)	.	.	.	.	.	1%
CC(C)=CC1C(C(=O)OCc2coc(Cc3ccccc3)c2)C1(C)C (stereo not drawn)	?	.	.	.	-1%	.
CN(CC=CCN(C)P(=S)(N1CC1)N1CC1)P(=S)(N1CC1)N1CC1	13µM*	i	i	-1%	?	1%
CCC(=O)Nc1ccc(Cl)c(Cl)c1	22%	i	i	-1%	1%	3%
CC(C)CN1CC2(CCN(C(=O)c3ccncc3)CC2)C1	.	.	.	.	.	-1%
Cc1ccccc1-c1cncnc1NCCc1cnc[nH]1	.	.	.	.	.	0%
